Source: PubChem BioAssay AID460 (PCMD, 2006)
Screen size: about 58,000 compounds; about 100 (0.17%) were called active. Rule as the data show it: active = inhibition above about 45%; inactive = the rest. The list comes from a sample in which actives are over-represented; it also holds similar structures and randomly drawn compounds.

target: Procathepsin L (Homo sapiens) (UniProt P07711); experiment: blockers of CTSL protease activity – biochemical (AID 460); settings: purified cathepsin L, fluorogenic substrate, fluorescence; hits give high values;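 tested at 10 µM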;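 also: 0% = enzyme with no compound and 100% = no enzyme blank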
Sequence (P07711 114-288 limits assumed): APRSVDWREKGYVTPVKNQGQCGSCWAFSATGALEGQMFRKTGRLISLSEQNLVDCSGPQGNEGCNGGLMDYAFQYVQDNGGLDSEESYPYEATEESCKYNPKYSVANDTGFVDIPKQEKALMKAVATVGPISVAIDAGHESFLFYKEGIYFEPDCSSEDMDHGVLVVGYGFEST
Sequence (P07711 292-333 limits assumed): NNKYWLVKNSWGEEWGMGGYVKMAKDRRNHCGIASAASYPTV

inhibition, inactive:
Fc1ccc2[nH]c3c(N4CCN(Cc5ccc6c(c5)OCO6)CC4)ncnc3c2c1 -9.64%
CCC1CCCCN1CCNS(=O)(=O)c1ccc2c(c1)CCN2C(C)=O (configuration not stated) 12.7%
COC(=O)c1ccc(CN(c2ccccc2OC)S(=O)(=O)c2cccs2)o1 14%
CC1CCN(Cc2nc3c(c(=O)n(C)c(=O)n3C)n2Cc2cccc3ccccc23)CC1 0.14%
Cc1ccc(-c2cc(C(F)(F)F)n3nc(C(=O)N4CCCC4)cc3n2)cc1 -2.27%
COc1ccc(-c2ccnc(SCC(=O)N3CCOCC3)n2)cc1 11.9%
COc1ccc(CN2CN(C(C)C)CSC2=S)cc1 17%
C=CCc1cccc2cc(C(=O)OCC)c(=O)oc12 5.84%
CC(=O)N=c1ncn(CC(COC(C)=O)OC(C)=O)c2nc[nH]c12 (configuration not stated) -1.89%
Cc1ccc2nc3n(c(=O)c2c1)CCC3 14.4%
C[C@H](NC(=O)OC(C)(C)C)c1nnc(SCC(N)=O)o1 9.7%
COc1ccc(-c2nnc(SC(C)C#N)o2)cc1 (configuration not stated) 9.86%
CCn1c(CSc2nncn2-c2ccc(OC)cc2)nc2cc(S(=O)(=O)N(C)C)ccc21 15%
CCOc1cc(C)c(Cl)cc1S(=O)(=O)n1nnc2ccccc21 3.04%
CCOCCOC(=O)C1=C(C)N(C)C(=O)NC1c1ccccc1F (configuration not stated) -0.79%
CN(CCCC(=O)Nc1nccs1)S(=O)(=O)c1ccc(Cl)cc1 -4.71%
Cn1c(=O)c2cn(-c3cccc4ccccc34)cc2n(C)c1=O 6.9%
COc1ccc(Br)cc1/C=N/n1c(C)nnc1C 12.8%
COc1ccc2c(c1OC)C(=O)N(c1ncn[nH]1)C2 2.08%
CCN(CC)S(=O)(=O)c1cccc(C(=O)Nc2ccccc2)c1 -8.69%
COc1ccc2[nH]c(=O)c(CN(CC3CCCO3)C(=O)Nc3ccccc3)cc2c1 (configuration not stated) -6.3%
OC1CN=C2Sc3ccccc3N2C1 (configuration not stated) -0.84%
CN(C(=O)COc1ccccc1)c1nnc(-c2ccncc2)s1 -26.7%
CCOc1cccc(-c2nn3c(-c4ccccn4)nnc3s2)c1 20.7%
Cc1nnc(NC(=O)CSc2nccn2-c2cccc(C)c2C)s1 3.56%
COc1ccc(C2CC(c3ccc(C)cc3)Nc3nc(N)nn32)cc1 (configuration not stated) -0.09%
CCOC(=O)C1=C(C)NC(=O)N(C(C)=O)C1c1ccc(Cl)cc1 (configuration not stated) 12.8%
